Pf growth 96h: Primary qHTS for delayed death inhibitors of the malarial parasite plastid, 96 hour incubation. AID 504834, 2011. Potency, µM (top dose mostly 28.7 µM), most hits filed as inhibitors. 6.9% of 320,000 active. P. falciparum luciferase reporter growth, 96 h
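Infected RBCs, 2% Hct / 0.05% parasitemia final; luciferase-reporter P. falciparum; cpd 96 h, 37 C, 5% CO2; luciferase detection reagent; luminescence.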
Pf growth 48h: Primary qHTS for delayed death inhibitors of the malarial parasite plastid, 48 hour incubation; P. falciparum luciferase growth in erythrocytes, 48 h; Potency, µM (doses to about 28.7 µM), most hits filed as inhibitors; 5.9% of 310,000 active
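Luciferase-expressing P. falciparum in infected erythrocytes (2% hematocrit, 0.1% parasitemia final) in RPMI 1640/0.5% Albumax were exposed to compound for 48 hours at 37 C, 5% CO2; growth read as luminescence.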
HCMV inh: qHTS Assay for inhibitors of the human cytomegalovirus (HCMV); activity change, negative = inhibition, % at 57.5 µM; 4.5% of 410,000 active; HFF cells, HCMV-luciferase reporter, 72 h; active compounds read low; in the data active means activity change below about -60%; inconclusive means no clear call, values can overlap the other calls; inactive means above about -39%
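Screen run at 2 compound doses on HFFs infected with reporter HCMV, MOI 1 PFU/cell. Luciferase activity from cell lysates at 72 h post infection gave inhibition relative to buffer-only and Salinomycin wells.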
HCV inh: qHTS Assay for Inhibitors of Hepatitis C Virus (HCV); Potency, µM (highest dose often 41.8 µM), usual class: inhibitors; Huh7.5.1 HCVcc-Cre infection, luciferase reporter, 44 h; AID 651820, 2012; 3.4% of 340,000 active
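Reporter virus HCVcc-Cre (~0.5 moi) infects cells exposed to compound; seeding density 1,000 cells/well with 4 h settling beforehand. Luminescence, 15 sec read, taken 44 h post-infection following a 15 min RT substrate incubation.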
A number is an active result; – = inactive; ? = inconclusive; · = not tested or not shown. Compounds with a hit are over-represented: about 13% of the library has one in this group of screens. Unless noted, the call rests on the fitted dose curve; in most records, active means well fitted inhibition curve with a large enough effect; inconclusive means small, poorly fitted or top-dose-only effect, or another doubt; inactive means no such curve, though single readings can be large or run the other way.

SMILES	Pf growth 96h	Pf growth 48h	HCMV inh	HCV inh
Cc1noc(C)c1S(=O)(=O)N(CC(=O)O)c1ccc2c(c1)OCO2	5.9µM	–	–	–
Clc1ccc(C[n+]2cc(-c3ccccc3)n3c2CCCCC3)c(Cl)c1	2.6µM	0.74µM	-78	–
Cc1ccccc1-c1nn2c(-c3ccccc3)nnc2s1	9.3µM	?	–	?
COc1ccc(Cl)cc1NC(=O)CN(C)C(=O)c1cn(-c2ccccc2)nc1-c1cccnc1	10µM	?	–	?
O=C(c1ccccc1)c1coc2ccc(O)c(Cl)c12	–	–	–	·
Cn1c(SCC(=O)N2c3ccccc3Sc3ccc(Cl)cc32)nnc1-c1ccco1	1.5µM	9.3µM	–	?
O=[N+]([O-])c1ccc(Sc2cccc[n+]2[O-])c2nonc12	0.83µM	2.9µM	-106	10µM
O=[N+]([O-])c1cccnc1NCCc1ccccc1	–	–	–	–
Cc1nc2cc(N3CCCCC3)c(NC(=O)c3cccnc3)cc2c(=O)n1Cc1ccccc1	·	2.9µM	–	?
CC(=O)Nc1ccc(OCC(O)Cn2nc(C)c(C)c2C)cc1 (configuration not stated)	10µM	–	–	–
Cc1onc(-c2c(F)cccc2Cl)c1C(=O)OCC(=O)NCc1ccco1	·	?	–	–
COC(=O)c1c(-c2ccc(C)cc2)csc1NC(=O)Cc1ccc(OC)c(OC)c1	?	·	-65	?
COc1ccc2c(c1)-c1ccccc1S(=O)(=O)N2C(C)=O	12µM	–	–	–
CCN(CC)CCCNC(=O)Cc1csc2nc(-c3ccc(Cl)cc3)cn12	·	·	–	·
CCn1c(C)c(C)c2cc(C(=O)NCc3cccc(C)c3)ccc21	·	·	–	·
Cc1ccc(OCCNC(=O)c2ccccc2O)cc1	?	?	–	–
COC(=O)C1CN(C(=O)COc2ccc(Cl)cc2C)c2ccccc2O1 (configuration not stated)	?	15µM	-61	–
N#Cc1ccc(NC(=O)Nc2ccc(Oc3ccc(NC(=O)Nc4ccc(C#N)cc4)cc3)cc2)cc1	?	1.7µM	-82	?
CCN1CCN(c2ccc(S(=O)(=O)N3CCCCC3)cc2NC(=O)COc2ccc(Cl)c(C)c2)CC1	?	4.65µM	–	11.2µM
O=Cc1ccc(Oc2cc(-c3ccccc3)nc(-c3ccccc3)n2)cc1	13µM	–	–	?
C[C@@]12CCCO[C@@]13C=CC(=O)C=C3CCC2	·	·	–	·
COc1cccc(CNC(=O)c2ccc(CSc3nc4ccncc4n3Cc3cccc(C)c3)cc2)c1	·	·	–	·
N=c1c2c3c(sc2ncn1Cc1ccco1)CCCCC3	?	–	–	–
COc1nnc(-c2ccc(C)c(S(=O)(=O)NC(C)(C)CO)c2)c2ccccc12	?	?	–	–
COc1ccc(-n2c(C)cc(/C=C3\C(=O)NN(c4ccccc4)C3=O)c2C)cc1	–	–	–	–
SMILES	Pf growth 96h	Pf growth 48h	HCMV inh	HCV inh
O=C(CN1C(=O)CCc2cc(S(=O)(=O)N3CCOCC3)ccc21)NCc1ccccc1Cl	·	·	–	·
CCC1(O)CCC2C3CCC4=CC(=O)CCC4C3CCC21CC (configuration not stated)	·	·	–	–
Cc1ccc2occ(-c3cc(-c4ccc(F)cc4)nc4c3COc3ccc(F)cc3-4)c(=O)c2c1	·	·	–	·
Cc1ccc(CNC(=O)c2cc(-c3ccc(Cl)cc3)on2)cc1	·	·	–	·
CCC(SC1=N/C(=C/c2ccccc2)C(=O)N1c1ccccc1)C(=O)Nc1cc(C)on1 (configuration not stated)	–	5.9µM	–	?
Cc1ccc(-n2nc3c(=O)n(CCCC(=O)NCc4ccc(F)cc4)nc(C)c3c2C)cc1	–	8.3µM	–	–
O=c1c2ccccc2sc2c(CO)ccc(NCCN3CCCCC3)c12	·	·	-98	?
CC1=CC(C)(C)N=C(Nc2ccc(C)cc2)S1	10µM	·	–	–
COc1cccc(-n2cc(C(=O)NC(C)C)c3ccccc3c2=O)c1	1.31µM	–	–	–
COc1ccc(C2N(C(C)=O)CCCN2S(=O)(=O)c2ccc(C)cc2)cc1 (configuration not stated)	–	?	-62	–
COC(=O)[C@@H]1[C@@H](CO)[C@@H]2Cn3c(ccc(Br)c3=O)[C@@H]2N1Cc1cccc(F)c1	·	·	–	·
O=C(N/N=C/c1ccccc1)c1sccc1OCc1ccc(F)cc1	?	?	-62.3	?
Cc1ccc(S(=O)(=O)N2CCC(C(=O)NNC(=O)c3ccccc3)CC2)cc1	–	–	–	–
COc1ccc(CCNC(=O)c2ccc3c(c2)N(Cc2ccc(F)cc2)C(=O)c2ccccc2S3(=O)=O)cc1OC	·	·	–	·
COc1cccc(CCC(=O)Nc2cccc(S(=O)(=O)N3CCCC3)c2)c1OC	8.28µM	9.28µM	–	?
